In PubChem BioAssay (NCATS):
The source made the active and inactive calls. The call rests on the fitted dose curve; in most records, active means well fitted curve in the direction sought with a large enough effect; inconclusive means small, poorly fitted or top-dose-only effect, or another doubt; inactive means no such curve, though single readings can be large or run the other way.

Test: Cellular Toxicity (caspase-3) MRC-5 (AID 659)
Settings: MRC-5 cells, luminescence, normalized: DMSO 0%, 10 µM staurosporine 100%; series mostly up to 91.7 µM; caspase-3 activation: at the top concentration
Source text: NIH Chemical Genomics Center [NCGC]
NIH Molecular Libraries Screening Centers Network [MLSCN]
National Institutes of Environmental Health Sciences [NIEHS]
National Toxicology Program [NTP]
We have developed a 1536-well cell-based assay for quantitative high throughput screening (qHTS) against a number of cell lines to determine in vitro caspase 3/7 activity of small molecules. This particular assay uses the MRC-5 cell line which is derived from human normal lung fibroblasts.
NCGC Assay Protocol Summary:
The Caspase-Glo 3/7 assay (Promega) is a homogeneous method to measure caspase-3 and caspase-7 activities in cultured cells. The quantitation of caspase 3/7 activity is based on the cleavage of a peptide-aminoluciferin substrate. After caspase cleaves the substrate the free aminoluciferin is liberated and serves as the substrate of luciferase, which generates the light. The luminescent signal is proportional to amount of caspase 3/7 activity present.
Using the Caspase-Glo 3/7 assay, the amount of caspase 3/7 activity was measured in the MRC-5 line with complete culture medium following compound treatment for 16 hours. The assay was performed in opaque white 1536-well plates. In the screen, tamoxifen and staurosporine were used as positive controls. Library compounds were measured for their ability to cause the activation of caspase 3/7 in the cell line, as reflected by an increase in luminescence signal, in a concentration-dependent manner. Data were normalized to the controls for basal activity (DMSO only) and 100% stimulation (10 uM staurosporine). AC50 values were determined from concentration-response data modeled with the standard Hill equation.
qHTS protocol for caspase 3/7 assay in MRC-5 cells
[Step] [Parameter] [Value] [Description]
1. Reagent; 5 uL; 1500 MRC-5 cells/well
2. Time; 5 hr; 37 °C incubation
4. Controls; 23 nL; Tamoxifen 0.23 uM to 100 uM & staurosporine 1.4 pM to 100 uM
5. Time; 16 hr; 37 °C incubation
6. Reagent; 5 uL; Caspase-Glo 3/7 reagent
7. Time; 1 hr; Room Temperature
8. Detection; Luminescence; Viewlux plate reader
Keywords: caspase 3/7, apoptosis, MRC-5 cell line, luminescence, NTPHTS, NTPHTS_NCGC, NIEHS, EPA, DSSTox, MLSMR, MLSCN, NIH Roadmap, qHTS, NCGC

Row | SMILES | caspase-3 activation
1 | C[C@@H]1CC[C@@]2(OC1)O[C@H]1[C@@H](O)[C@H]3[C@@H]4CC[C@H]5C[C@@H](O[C@@H]6O[C@H](CO)[C@H](O[C@@H]7O[C@H](CO)[C@@H](O)[C@H](O[C@@H]8OC[C@@H](O)[C@H](O)[C@H]8O)[C@H]7O[C@@H]7O[C@H](CO)[C@@H](O)[C@H](O[C@@H]8O[C@H](CO)[C@@H](O)[C@H](O)[C@H]8O)[C@H]7O)[C@H](O)[C@H]6O)[C@H](O)C[C@]5(C)[C@H]4CC[C@]3(C)[C@H]1[C@@H]2C | -6.36% (inactive)
2 | [Cd+2].[Cl-].[Cl-] | -3.1% (inactive)
3 | ClC1=C(Cl)C2(Cl)C3C(Cl)C(Cl)CC3C1(Cl)C2(Cl)Cl (configuration not stated) | 7.28% (inactive)
4 | O=C(O)C1C(C(=O)O)C2(Cl)C(Cl)=C(Cl)C1(Cl)C2(Cl)Cl (configuration not stated) | 3.21% (inactive)
5 | FC(F)(F)c1ccc(Cl)cc1 | -1.75% (inactive)
6 | CC(=O)[O-].CC(=O)[O-].O.O.[Cd+2] | -3.84% (inactive)
7 | OC(c1ccc(Cl)cc1)(c1ccc(Cl)cc1)C(Cl)(Cl)Cl | 2.44% (inactive)
8 | [CH3][Hg][Cl] | -4.74% (inactive)
9 | CCCCCCCCn1sccc1=O | -5.76% (inactive)
10 | c1ccc2cc3c(cc2c1)-c1cccc2cccc-3c12 | -0.089% (inactive)
11 | Clc1ccc(C(c2ccc(Cl)cc2)C(Cl)Cl)cc1 | 1.86% (inactive)
12 | Oc1c(Br)c(Br)c(Br)c(Br)c1Br | 0.474% (inactive)
13 | CN(C)c1ccc(N=O)cc1 | -3.01% (inactive)
14 | C(=NC1CCCCC1)=NC1CCCCC1 | 6.48% (inactive)
15 | COP(=O)(OC)O/C(=C\Cl)c1cc(Cl)c(Cl)cc1Cl | -2.63% (inactive)
16 | Nc1ccccc1C(=O)OCCc1ccccc1 | -4.66% (inactive)
17 | O=C(CCl)c1ccccc1 | -6.81% (inactive)
18 | O=[N+]([O-])C(Br)Br | 0.235% (inactive)
19 | CC(C)CC(C)Nc1ccc(Nc2ccccc2)cc1 (configuration not stated) | 3.08% (inactive)
20 | C#CCO | -1.81% (inactive)
21 | O=[N+]([O-])c1cc(C(F)(F)F)cc([N+](=O)[O-])c1Cl | -0.684% (inactive)
22 | O=C1C2(Cl)C3(Cl)C4(Cl)C(Cl)(Cl)C5(Cl)C3(Cl)C1(Cl)C5(Cl)C24Cl (configuration not stated) | 22.8% (inactive)
